From PubChem BioAssay AID1851 (National Center for Advancing Translational Sciences (NCATS), 2009)
Several values for one entry are separate records, joined by “and”; a condition that tells them apart may be missing. Identical values can stand only once. Screen size: about 16,000 compounds; about 5,700 (36%) were called active. Inconclusive results (about 24%) are left out. Calls come from the whole dose curve; as a rule, active = well fitted curve in the direction sought with a large enough effect; inconclusive = small, poorly fitted or top-dose-only effect, or effect the other way; inactive = no such curve, though single readings can be large or run the other way. The list shows a part of the results.

Target: Cytochrome P450 1A2 (Homo sapiens) (UniProt P05177)
Sequence (P05177 whole entry, looked up): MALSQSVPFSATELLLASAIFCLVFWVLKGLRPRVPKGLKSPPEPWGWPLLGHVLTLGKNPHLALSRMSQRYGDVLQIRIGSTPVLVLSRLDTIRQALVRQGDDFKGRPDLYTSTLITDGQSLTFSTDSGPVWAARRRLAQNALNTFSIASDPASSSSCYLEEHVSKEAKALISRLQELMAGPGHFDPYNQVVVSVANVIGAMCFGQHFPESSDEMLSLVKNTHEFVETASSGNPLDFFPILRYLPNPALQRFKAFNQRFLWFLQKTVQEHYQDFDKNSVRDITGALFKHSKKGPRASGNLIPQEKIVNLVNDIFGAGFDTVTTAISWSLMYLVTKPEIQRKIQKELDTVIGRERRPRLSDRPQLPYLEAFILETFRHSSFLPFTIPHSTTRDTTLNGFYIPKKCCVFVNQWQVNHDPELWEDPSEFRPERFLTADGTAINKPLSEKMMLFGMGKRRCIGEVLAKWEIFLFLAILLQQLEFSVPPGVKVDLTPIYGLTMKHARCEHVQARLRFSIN
Assay: Cytochrome panel assay with activity outcomes
Settings: recombinant CYP, pro-luciferin dealkylation, luminescence, p450-cyp1a2; series mostly up to 57.1 µM; activity, negative = inhibition: at the top concentration
% is set by controls: 0 for no effect and ±100 for the full control effect.

activity, negative = inhibition, inactive:
Cn1c[n+](C)cc1/C=N/O 13.8%, COc1ccc(COC(=O)N/N=C2/C[C@@H](O)[C@@H](O)[C@@H]3[C@H]4C(=O)N(c5ccc(F)cc5F)C(=O)[C@@H]4CC[C@@H]23)cc1 -3.56% [at 11.4 µM], O=c1c(Cl)c(N2CCN(S(=O)(=O)c3ccc(F)cc3)CC2)cnn1-c1cccc(Cl)c1 -4.11%, CC(C)C(NC(=O)C1CCCCC1)C(=O)NC1CCN(Cc2ccccc2)CC1 (configuration not stated) -3.86%, Cc1ccc(C(=O)c2cn(-c3ccc(F)c(Cl)c3)nn2)cc1 24.6%, CC(=O)Nc1ccccc1C(=O)C(=O)O -3.38%, Cc1c(NC(=O)C(Sc2ccccc2)c2ccccc2)cccc1[N+](=O)[O-] (configuration not stated) -9.98%, O=C(c1cc(C(F)(F)F)cc(C(F)(F)F)c1)N1CCC2(CC1)CCN(c1ccccn1)CC2 -13.7%, CCOC(=O)c1sc(NC(=O)CSc2nc(C)cc(C)c2C#N)c(C#N)c1C -28.8%, Cc1cc(C)c(S(=O)(=O)N2CCCCC2)c(C)c1N(C)S(=O)(=O)c1ccccc1 8.05%, Cc1ccccc1OCC(=O)N/N=C1\CCOc2c(C)cccc21 -14%, O=C(c1ccco1)N1CCC2(CCN(Cc3ccccc3)CC2)CC1 0.0929%, CS(=O)(=O)N(CC(=O)Nc1c(F)cccc1F)c1ccc(C23CC4CC(CC(C4)C2)C3)cc1 -15.3%, Cc1ccc(C)c(C(=O)CN2C(=O)c3ccccc3S2(=O)=O)c1 -17.5%, O=C(O)CCNc1ccccc1C(=O)O -11.9% [at 11.4 µM], NCCc1nc(-c2nc(C(=O)O)cs2)cs1 -15.8% [at 11.4 µM], CO/N=C(/C)CCC(=O)OC[C@@H]1O[C@H](C#Cc2ccccc2)C=C[C@@H]1Oc1ccc(C)cc1 -10.1% [at 11.4 µM], COC(=O)N/N=C\C=C\c1ccc2c(c1)OCO2 -1.21%, C[C@H](CO)NC(=O)[C@@H]1C[C@H]1[C@@H](NP(=O)(c1ccccc1)c1ccccc1)c1ccccc1 -9.59%, Cc1ccc(C)c(NC(=O)C2C3CCCC2C3c2ccccc2)c1 (configuration not stated) -4.69%, CC(C)C[C@H](NC(=O)[C@@H]1O[C@H]1C(=O)O)C(=O)NCCCCN=C(N)N -9.37%, COc1ccccc1CN1CC[C@@]2(CCCN(C(=O)c3cccn3C)C2)C1 2.49%, CC(=O)NCCNc1ncncc1-c1ccccc1C(F)(F)F -19.2%, CO[C@H]1COC(=O)C/C=C\[C@@H](C)[C@H](OC)COC(=O)CCC[C@@H]1C -5.95% [at 11.4 µM], C/C(=N/NC1=NCCN1)c1cn(C2=NCCN2)nc1C -13.9% [at 2.29 µM], CO[C@@H]1COC(=O)[C@H](C)NC(=O)C/C=C\[C@@H](C)[C@@H](NS(=O)(=O)c2ccc(C)cc2)COC(=O)C/C=C\[C@@H]1C -6.59% [at 11.4 µM], O=C(CCC1CCCCC1)Nc1c2c(nn1-c1ccc(F)cc1)CS(=O)(=O)C2 -26.5%, C[N+]1(CC(=O)OCCCc2ccccc2)CCOCC1 9.57%, O=C(NCCN1CCN(C(=O)C(c2ccccc2)c2ccccc2)CC1)C(=O)Nc1ccccc1 -23%, COc1ccc(C(=O)NC2CCN(C(=S)Nc3cccc(C)c3)CC2)cc1 7.46%, O=C(O)CSc1nc2ccccc2[nH]1 -19.8% [at 11.4 µM], CC1CCN(CCCCOc2ccccc2[N+](=O)[O-])CC1 -15.7%, Cc1cc(=O)oc(C)c1C(=O)NCCCN1CCN(c2ccc(F)cc2)CC1 4.74%, CCCNC(=O)OC[C@@H]1O[C@H](CCO/N=C\c2ccc(C(=O)N3[C@H](c4ccc(C)cc4)[C@@H](C)CC[C@H]3C(=O)OC)cc2)C=C[C@@H]1Oc1ccc(OC)cc1 -5.52% [at 11.4 µM], CC(=O)C=NCC(=O)O 0.0576% [at 11.4 µM], O=C(O)c1ccc2c(c1)C(=O)N(C(Cc1ccc(O)cc1)C(=O)O)C2=O (configuration not stated) 3.34%, CCSc1nnc(NC(=O)Cc2ccc(OC)c(OC)c2)s1 -25.9%, O=C(CSCc1ccccc1)Nc1ccc(S(=O)(=O)N2CCOCC2)cc1 5.08%, CCOC(=O)N/N=C1/C[C@@H](O)[C@@H](O)[C@@H]2[C@@H]3C(=O)N(Cc4ccccc4)C(=O)[C@H]3CC[C@H]12 -4.78% [at 11.4 µM], O=C(Nc1c(C(=O)N2CCOCC2)cnn1-c1ccccc1)c1ccco1 -28.5%, COc1ccc(N2C(N)=NC(N)=NC2(C)C)cc1 10.4%, CO/N=C(\C)CCN1CCCc2nc(C)c(C)cc21 2.07% [at 11.4 µM], COc1ccc(NC(=O)N2CC3(CCN(C(=O)c4cccn4C)CC3)C2)cc1 -1.16%, O=C(O)CC[C@@]1(c2ccccc2)NC(=O)NC1=O -11.4% [at 11.4 µM], Cn1c(C[C@@H](O)c2nc3ccccc3n2C)nc2ccccc21 -2.56% [at 2.29 µM], OC[C@@H]1O[C@@H](n2cnc3c(N[C@@H]4C[C@@H]5CC[C@H]4C5)ncnc32)[C@@H](O)[C@H]1O -14.4%, O=C(c1cc(C(F)(F)F)cc(C(F)(F)F)c1)N1CCC2(CCCN(Cc3nccs3)C2)CC1 9.76%, Cc1noc(C)c1C(=O)N1CCC2(CCN(C(=O)Nc3ccccc3)CC2)CC1 -8.72%, C[N+](C)(C)CCOC(=O)CCC(=O)OCC[N+](C)(C)C -4.51%, CS(=O)(=O)N1CCC[C@@]2(CCN(C(=O)Nc3cccc(F)c3)C2)C1 -25.2%, Fc1cccc(C2NC(=S)NC3=C2N2CCC3CC2)c1 (configuration not stated) -4.29%, CCCn1c(=O)c2[nH]c(-c3ccc(OCC(=O)NCCN)cc3)nc2n(CCC)c1=O 5.09%, C=C[C@@]1(C)CC(=O)[C@@]2(O)[C@@]3(C)[C@@H](O)CCC(C)(C)[C@@H]3[C@H](OC(=O)CCN(C)C)[C@H](OC(C)=O)[C@@]2(C)O1 3.28%, COc1ccc(C2C(C(=O)N3CCOCC3)c3ccccc3C(=O)N2c2ccc(OC)cc2)cc1 (configuration not stated) -15.8%, C[C@@]12C[C@H](O)[C@@H]3[C@H](CCC4=CC(=O)CC[C@]43C)[C@H]1CC[C@@H]2c1csc(N)n1 -9.78% [at 2.29 µM], COC(=O)[C@@H]1CC[C@H](C)[C@@H](c2ccc(C)cc2)N1C(=O)c1ccc(/C=N\OC[C@@H](O)COCc2ccco2)cc1 -1.66% [at 11.4 µM]

AC50, active:
COc1ccc(NC(=O)N(C2CCCCC2)C(C)c2cccnc2)c(OC)c1 (configuration not stated) 14.1 µM, O=c1oc2c(CN3CCOCC3)c(O)ccc2c2ccccc12 1.26 µM, O=S(=O)(c1cccc(-c2nnc(-c3ccc(Br)cc3)o2)c1)N1CCCCCC1 14.1 µM, O=C(c1ccco1)N1CCC[C@@]2(CCN(C(c3ccccc3)c3ccccc3)C2)C1 25.1 µM, COC(=O)CN1C(=O)S/C(=C/c2ccc(N3CCCCC3)o2)C1=O 0.891 µM, CN(C)c1ccc(N=Nc2cccc3ccoc23)cc1 0.251 µM, CSc1nc2ccccc2cc1/C=C(\C#N)c1cccc(Cl)c1 2 µM, O=C(CSc1nc(-c2ccccc2)cs1)N1CCc2ccccc21 2.51 µM, CC1=c2c(oc3cc(O)c(Nc4c(C)cc(O)cc4O)c(C)c23)=CC(=O)C1=Nc1c(C)cc(O)cc1O 3.16 µM, Cc1nc2cncnc2n(C2CC2)c1=O 15.8 µM, O=C(Nc1ccc(Cl)cc1)c1cnc(-c2ccccc2)nc1-c1ccccc1 0.708 µM, COc1ccccc1C(=O)NCCn1cc(SCC(=O)Nc2nnc(C)s2)c2ccccc21 12.6 µM, c1ccc2nc(C3=NCCN3)ccc2c1 5.01 µM and 794 nM, COc1ccc(Oc2ncc3nc(-c4cccs4)c(=O)n(-c4ccccc4)c3n2)cc1 3.16 µM, COC(=O)c1sccc1NC(=O)CSc1ccc(Cl)cc1 14.1 µM, Cc1ccc(C(=O)NC(=S)Nc2ccc3c(c2)OCCO3)c(C)c1 7.08 µM, Nc1ncc(-c2ccccc2)n1CC1CCCO1 (configuration not stated) 15.8 µM, Cc1ccc(OCC(O)CNC(=O)c2ccccc2C(=O)O)cc1 (configuration not stated) 14.1 µM, CSc1ccc(S(=O)(=O)Nc2ccc3c4c(cccc24)CC3)cc1 25.1 µM, C=CCNS(=O)(=O)c1cccc2cc(C(=O)O)c(O)cc12 1.58 µM, Cc1cc(NC(=O)c2ccccc2Cl)c(C(C)C)cc1O 3.55 µM, CSc1nsc(SC)c1NC(=O)OCc1ccccc1 10 µM, CCOc1c(OC(C)=O)ccc(/C=C2\N=C(SCC)SC2=O)c1[N+](=O)[O-] 0.631 µM, CCCNC(=O)CSc1nc(-c2cccs2)cc(C(F)(F)F)n1 2.51 µM, O=C(COc1ccc2ccccc2c1)Nc1ccc(Cc2ccncc2)cc1 0.112 µM, CN(C)c1ncc2nc(-c3ccccc3)c(=O)n(C3CC3)c2n1 2.51 µM, Cc1cc2nc3[nH]c4c(Cl)cc(Cl)cc4c3nc2cc1C 0.631 µM, CN(Cc1ccco1)c1ccnc(-c2ccccc2C(F)(F)F)n1 2.51 µM, CNC(=S)NNC(=O)COc1ccccc1C 15.8 µM, CCOC(=O)CSc1nc(-c2ccccc2)nc2ccccc12 0.501 µM, COc1ccc2[nH]cc(C=O)c2c1 7.08 µM, O=C(COc1ccc(Cl)cc1Cl)N/N=C/CCc1ccccc1 1 µM, COc1ccc(/C=C(\C#N)C(N)=O)cc1OC 3.16 µM, O=C(O)c1ccccc1N/N=C\c1ccnc2ccccc12 11.2 µM, CC1Cc2ccccc2N1Cc1nc2cc(C(F)(F)F)ccc2c(=O)[nH]1 (configuration not stated) 3.55 µM, Cc1cccc(CNc2ncnc3ccc(-c4cccnc4)cc23)c1 0.316 µM, N/N=C1/c2ccccc2N[C@H]1OC(=O)Nc1cccc(Cl)c1 0.794 µM, O=C1NCC2=C1C(c1ccc(Br)cc1)Nc1ccccc1N2 (configuration not stated) 17.8 µM, CCCNc1nc(NCC)nc(OC)n1 11.2 µM, CC(=O)N(/N=C1\Sc2ccccc2C1=O)c1ccccc1 2.24 µM

AC50, inactive:
O=C(c1cccc(F)c1)N1CCC[C@@]2(CCN(c3ccncc3)C2)C1
